Here are results for 8 molecules from the supplement of paper PMC11624193, “Coupling cellular drug-target engagement to downstream pharmacology with CeTEAM” (Nature Communications, 2024).

Counter-ions that a name gives are not always drawn. Unmarked numbers belong to inactive results.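 How the source made its calls: active = log2 fold change beyond 2 SD from the library mean after excluding viability outliers; inactive = within 2 SD.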

This assay has as its target PARP1 L713F-nLuc biosensor (HCT116) (UniProt P09874). Briefly: PARP1 L713F-nLuc/akaLuc ratio relative to DMSO control (biosensor stabilization) (fold change); higher = more PARP1 biosensor stabilization (target engagement / stabilizer), active = hit call of the paper. The settings on record: stock concentration (mM; final µM = stock mM x 1): 10; 24 h.

Chain of PARP1 L713F-nLuc biosensor (HCT116) (P09874 whole entry L713F, looked up): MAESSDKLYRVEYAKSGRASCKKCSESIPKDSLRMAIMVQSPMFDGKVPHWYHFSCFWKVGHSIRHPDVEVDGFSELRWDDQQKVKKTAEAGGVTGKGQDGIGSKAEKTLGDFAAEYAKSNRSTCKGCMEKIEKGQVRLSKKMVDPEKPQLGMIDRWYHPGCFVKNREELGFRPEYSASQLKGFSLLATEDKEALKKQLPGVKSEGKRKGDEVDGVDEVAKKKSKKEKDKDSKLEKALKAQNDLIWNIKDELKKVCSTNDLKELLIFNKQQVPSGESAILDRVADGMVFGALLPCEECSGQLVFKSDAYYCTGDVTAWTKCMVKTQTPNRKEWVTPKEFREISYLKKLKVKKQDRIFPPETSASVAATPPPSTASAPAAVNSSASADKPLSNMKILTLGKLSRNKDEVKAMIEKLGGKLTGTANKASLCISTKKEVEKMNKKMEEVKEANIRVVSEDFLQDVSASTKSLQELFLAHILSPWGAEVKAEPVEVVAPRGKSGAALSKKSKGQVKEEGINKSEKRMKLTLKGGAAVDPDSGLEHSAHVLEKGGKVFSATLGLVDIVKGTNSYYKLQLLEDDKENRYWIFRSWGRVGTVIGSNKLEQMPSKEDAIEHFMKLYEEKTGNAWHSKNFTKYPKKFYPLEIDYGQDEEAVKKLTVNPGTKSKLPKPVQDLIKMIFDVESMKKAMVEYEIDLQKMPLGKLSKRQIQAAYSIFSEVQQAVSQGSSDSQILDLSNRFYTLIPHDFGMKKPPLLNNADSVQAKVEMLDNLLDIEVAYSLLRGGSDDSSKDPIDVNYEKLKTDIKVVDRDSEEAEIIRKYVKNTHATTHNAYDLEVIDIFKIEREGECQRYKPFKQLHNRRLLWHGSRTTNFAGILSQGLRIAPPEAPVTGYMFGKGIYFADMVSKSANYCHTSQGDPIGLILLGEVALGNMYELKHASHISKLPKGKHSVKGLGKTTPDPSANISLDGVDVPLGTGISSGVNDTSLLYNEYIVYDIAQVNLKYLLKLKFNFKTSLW

As to `N#Cc1cc(F)cc(Oc2ccc(S(=O)(=O)C(F)F)c3c2CC(F)(F)[C@H]3O)c1`, the “PARP1 L713F-nLuc/akaLuc ratio” value is 0.774.
Turning to `N#CCC1(n2cc(-c3ncnc4[nH]ccc34)cn2)CN(C2CCN(C(=O)c3ccnc(C(F)(F)F)c3F)CC2)C1` [Itacitinib adipate], the “PARP1 L713F-nLuc/akaLuc ratio” value was 1.05.
As to `O=C1c2ccccc2C(=O)c2c(NCCc3ccc(O)cc3)ccc(NCCc3ccc(O)cc3)c21`, the “PARP1 L713F-nLuc/akaLuc ratio” value was 0.91.
For `C[C@@H](Nc1cc(F)cc(F)c1)c1cc(C(=O)N(C)C)cc2c(=O)cc(N3CCOCC3)oc12`, the “PARP1 L713F-nLuc/akaLuc ratio” value is 0.667.
`COc1cc(N2CCC(N3CCN(C)CC3)CC2)ccc1Nc1ncnc(Nc2ccccc2S(=O)(=O)C(C)C)n1`: the “PARP1 L713F-nLuc/akaLuc ratio” value was 0.97.
`CC(C)N(CCCNC(=O)Nc1ccc(C(C)(C)C)cc1)C[C@H]1O[C@@H](n2ccc3c(N)ncnc32)[C@H](O)[C@@H]1O`: the “PARP1 L713F-nLuc/akaLuc ratio” value was 2.19.
The same measure for `Cc1cc(C)c(CN2CCc3c(Cl)cc(-c4c(C)noc4C)c(Cl)c3C2=O)c(=O)[nH]1`: 0.881.
Regarding `C[C@H](Nc1cc(-c2cnn(C)c2)cc(Nc2cnccn2)n1)c1ccc(F)cc1` [Ilginatinib hydrochloride], the “PARP1 L713F-nLuc/akaLuc ratio” value is 0.281 (active).
